# Reference: the OligoGym collection
# Biological target: HAX1
# Assay: pooled miR-30 sensor sort-seq; sequence = guide strand
# Conditions: shRNA
row,Sequence,sensor-assay potency score (higher = more potent)
1,TGCTATTGAAATCTCGTACTAG,0.119
2,TTACTGTAGTCTCTGTCCGGCC,-0.884
3,TACTTAAGCATTGAGTCCCGAA,-0.493
4,TTCACTATTCCACATATCCAAG,-1.52
5,TATTGAAATCTCGTACTAGGTC,-0.361
6,TAGGACTGCTATCTGCTTCGTG,0.298
7,TTATCGTGGAAACGTATCCCTC,-1.22
8,TACTAGGTCATCAAAGCCGAAG,-1.1
9,TTAGTGATCTTGGTCACAGAGA,-0.982
10,TTGGTCACAGAGATGCTCTTGA,0.864
11,TCACTGTCCACCACAGTCCGGC,-0.474
12,ACTTCTTGCATCACTCTCCAAG,-1.46

# Biological target: HBA1
# Assay: as above
# Conditions: shRNA
row,Sequence,sensor-assay potency score (higher = more potent)
1,AAGACCACGGGGGTACGGGTGC,-0.867
2,TCAAAGACCACGGGGGTACGGG,-0.714
3,ACGGGGGTACGGGTGCAGGAAG,-2.14
4,ACCACGGGGGTACGGGTGCAGG,-2.46
5,AAGGGGCAAGAAGCATGGCCAC,-1.79
6,AAAGACCACGGGGGTACGGGTG,-1.54
7,TTCAAAGACCACGGGGGTACGG,-1.1
8,CAGGAAGGGGAGGAGGGGCTGG,-1.95
9,TACGGGTGCAGGAAGGGGAGGA,-0.675

# Biological target: HBA2
# Assay: as above
# Conditions: shRNA
row,Sequence,sensor-assay potency score (higher = more potent)
1,TTTATTCAAAGACCAGGAAGGG,-0.785
2,AAGGGCCGGTGCAAGGAGGGGA,-0.735
3,TGGCTTAGGAGCTTGAAGTTGA,-0.42
4,AAGTTGACCGGGTCCACCCGAA,-0.435
5,AGGGCCGGTGCAAGGAGGGGAG,-1.98
6,TTATTCAAAGACCAGGAAGGGC,-1.06
7,AGGAAGGGCCGGTGCAAGGAGG,-2.16
8,AAGACCAGGAAGGGCCGGTGCA,-1.15
9,AGACCAGGAAGGGCCGGTGCAA,-1.65
10,TTGGGAGGCCCAGCGGGCAGGA,-2
11,TCAAAGACCAGGAAGGGCCGGT,0.259
12,AAGTAGGTCTTGGTGGTGGGGA,-0.536
13,TTCAAAGACCAGGAAGGGCCGG,-0.416
14,TATTCAAAGACCAGGAAGGGCC,-0.938
15,TGCAAGGAGGGGAGGAGGGCCC,-1.68

# Biological target: HBB
# Assay: as above
# Conditions: shRNA
row,Sequence,sensor-assay potency score (higher = more potent)
1,TCTGATAGGCAGCCTGCACTGG,-0.723
2,AACAGCATCAGGAGTGGACAGA,-1.35
3,TTTAGTAGTTGGACTTAGGGAA,0.165
4,ATCAGGAGTGGACAGATCCCCA,-1.55
